Experimental data as given in PubChem BioAssay (NCATS).
Results filed as inconclusive are left out. The source made the active and inactive calls. Unless noted, the call rests on the fitted dose curve; in most records, active means well fitted curve in the direction sought with a large enough effect; inconclusive means small, poorly fitted or top-dose-only effect, or another doubt; inactive means no such curve, though single readings can be large; an effect the other way counts as inactive or inconclusive.

Tests used:
[1] = AP1 Signaling Pathway (AID 357; active means well fitted curve in either direction with a large enough effect, not every such curve was filed as active;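 further: ME-180 reporter cells stimulated with EGF at its EC50 level; on the % scale 0 is the no-effect control and ±100 the full control effect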); details: ME-180 AP-1-bla reporter, EGF-induced, beta-lactamase ratio, 5 h; at 7.69 µM (top of the series) unless noted
Method in brief: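 Modulation of EGF-driven AP-1 transcription was assessed with a beta-lactamase reporter in ME-180 cells. Compound and EC50 EGF were co-incubated 5 hours at 37 °C before 2.5-hour CCF4 loading at room temperature and dual-emission reading.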

[2] = molecular target: Cytochrome P450 1A2 (Homo sapiens) (UniProt P05177); test: p450-cyp1a2 (AID 410; calls by dose curve;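 further: -100% = full effect of reference inhibitor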)
Sequence of Cytochrome P450 1A2 (Homo sapiens) (P05177 whole entry, looked up): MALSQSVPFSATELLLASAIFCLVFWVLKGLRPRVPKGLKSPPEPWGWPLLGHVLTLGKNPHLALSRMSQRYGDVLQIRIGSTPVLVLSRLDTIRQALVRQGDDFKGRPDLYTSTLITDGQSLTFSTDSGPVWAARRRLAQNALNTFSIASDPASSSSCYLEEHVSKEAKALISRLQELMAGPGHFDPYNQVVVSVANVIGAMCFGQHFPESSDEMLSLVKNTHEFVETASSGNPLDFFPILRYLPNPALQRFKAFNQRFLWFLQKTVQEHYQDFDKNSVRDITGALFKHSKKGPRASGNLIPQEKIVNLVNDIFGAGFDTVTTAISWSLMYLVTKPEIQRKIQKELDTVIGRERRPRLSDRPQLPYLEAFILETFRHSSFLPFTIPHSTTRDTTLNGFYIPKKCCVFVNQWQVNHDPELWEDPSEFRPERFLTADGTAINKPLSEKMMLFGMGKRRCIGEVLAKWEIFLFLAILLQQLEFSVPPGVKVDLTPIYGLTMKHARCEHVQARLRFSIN
Method in brief: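 O-Demethylation of luciferin 6' methyl ether by human CYP1A2 is monitored as luciferase luminescence. Substrate sits at Km (100uM); enzyme is 20nM. Values are scaled to 57 uM furafylline as maximal inhibition.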

[3] = NFAT Signaling Pathway (AID 444; active means well fitted curve in either direction with a large enough effect, not every such curve was filed as active;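 further: carbachol stimulus at about its EC50 of 1 µM final; on the % scale 0 is the no-effect control and ±100 the full control effect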); details: Jurkat NFAT-bla M1, carbachol, beta-lactamase ratio, 5 h; at 7.69 µM (top of the series) unless noted
Method in brief: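 Jurkat cells with NFAT-driven β-lactamase reporter and co-expressed M1 receptor, stimulated with carbachol (final 1 uM, ~EC50), compound titration, 5 h at 37 °C. CCF4 loaded 1 h at RT; 460/530 nm ratio gave %activity and AC50.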

[4] = Stat Signaling Pathway (AID 446; active means well fitted curve in either direction with a large enough effect, not every such curve was filed as active;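 further: ME-180 cervical cancer cells given 40 pM IL-6 alongside compound; SIE-controlled beta-lactamase reporter measured as 460/530 nm FRET emission ratio; on the % scale 0 is the no-effect control and ±100 the full control effect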); details: ME-180 SIE beta-lactamase reporter, IL-6 stimulated, 5 h; at 7.69 µM (top of the series) unless noted
Method in brief: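 Overnight-plated ME-180 cells bearing a STAT Inducible Element beta-lactamase reporter; 5 h co-exposure to compound and 40 pM IL-6; values normalized to 300 pM IL-6 and 125 nM JAK inhibitor controls.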

[5] = molecular target: Glucocorticoid receptor (Homo sapiens) (UniProt P04150); test: GR-GFP Redistribution (AID 450;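 active means compounds whose dose series gives a full or clear partial fitted curve of increased nuclear translocation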; further: potency means the concentration at half of the fitted maximal effect); details: U2OS GR-GFP nuclear translocation, laser cytometry, 2 h
Sequence of Glucocorticoid receptor (Homo sapiens) (P04150 whole entry, looked up, the tested form may be a part): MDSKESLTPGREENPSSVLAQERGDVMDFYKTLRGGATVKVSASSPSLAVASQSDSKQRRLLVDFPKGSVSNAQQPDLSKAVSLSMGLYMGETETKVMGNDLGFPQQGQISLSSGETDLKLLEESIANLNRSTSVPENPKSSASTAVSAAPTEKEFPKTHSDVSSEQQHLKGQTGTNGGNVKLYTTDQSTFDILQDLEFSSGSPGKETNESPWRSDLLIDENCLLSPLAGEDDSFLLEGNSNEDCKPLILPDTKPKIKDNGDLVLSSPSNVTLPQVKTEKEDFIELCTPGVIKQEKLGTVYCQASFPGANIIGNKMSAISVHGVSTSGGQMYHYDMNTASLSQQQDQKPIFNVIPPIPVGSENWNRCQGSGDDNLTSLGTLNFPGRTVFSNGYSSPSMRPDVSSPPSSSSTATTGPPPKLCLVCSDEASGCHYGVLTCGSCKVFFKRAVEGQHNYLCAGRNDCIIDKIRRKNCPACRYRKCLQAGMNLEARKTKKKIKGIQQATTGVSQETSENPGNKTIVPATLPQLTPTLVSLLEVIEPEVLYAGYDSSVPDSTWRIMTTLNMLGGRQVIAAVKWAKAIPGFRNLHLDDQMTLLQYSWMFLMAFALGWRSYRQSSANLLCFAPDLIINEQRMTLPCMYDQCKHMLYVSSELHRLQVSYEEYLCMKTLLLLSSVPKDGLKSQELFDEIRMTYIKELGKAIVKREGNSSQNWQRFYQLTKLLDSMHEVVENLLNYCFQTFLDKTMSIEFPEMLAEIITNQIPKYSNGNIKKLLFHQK

[6] = molecular target: Glucocorticoid receptor (Homo sapiens) (UniProt P04150); test: GR-EFC Redistribution (AID 451; calls by dose curve; further: potency means the concentration at half of the fitted maximal effect); details: CHO-K1 GR-EFC translocation, beta-gal luminescence, 2 h
Method in brief: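 CHO-K1 cells expressing nuclear EA and GR-ED fragments of b-gal; compounds titrated up to 46 uM final, 2 h at 37 C. GR nuclear translocation read as complemented b-gal luminescence after 1 h RT detection.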

[7] = molecular target: 3',5'-cyclic-AMP phosphodiesterase 4B (Homo sapiens) (UniProt Q07343); test: qHTS Assay for Inhibitors of PDE-IV (AID 607; active means well fitted activation curve with a large enough effect in the main read-out, with a control signal flat, not every such curve was filed as active; further: % of control where 0% means no effect)
Sequence of 3',5'-cyclic-AMP phosphodiesterase 4B (Homo sapiens) (Q07343 whole entry, looked up): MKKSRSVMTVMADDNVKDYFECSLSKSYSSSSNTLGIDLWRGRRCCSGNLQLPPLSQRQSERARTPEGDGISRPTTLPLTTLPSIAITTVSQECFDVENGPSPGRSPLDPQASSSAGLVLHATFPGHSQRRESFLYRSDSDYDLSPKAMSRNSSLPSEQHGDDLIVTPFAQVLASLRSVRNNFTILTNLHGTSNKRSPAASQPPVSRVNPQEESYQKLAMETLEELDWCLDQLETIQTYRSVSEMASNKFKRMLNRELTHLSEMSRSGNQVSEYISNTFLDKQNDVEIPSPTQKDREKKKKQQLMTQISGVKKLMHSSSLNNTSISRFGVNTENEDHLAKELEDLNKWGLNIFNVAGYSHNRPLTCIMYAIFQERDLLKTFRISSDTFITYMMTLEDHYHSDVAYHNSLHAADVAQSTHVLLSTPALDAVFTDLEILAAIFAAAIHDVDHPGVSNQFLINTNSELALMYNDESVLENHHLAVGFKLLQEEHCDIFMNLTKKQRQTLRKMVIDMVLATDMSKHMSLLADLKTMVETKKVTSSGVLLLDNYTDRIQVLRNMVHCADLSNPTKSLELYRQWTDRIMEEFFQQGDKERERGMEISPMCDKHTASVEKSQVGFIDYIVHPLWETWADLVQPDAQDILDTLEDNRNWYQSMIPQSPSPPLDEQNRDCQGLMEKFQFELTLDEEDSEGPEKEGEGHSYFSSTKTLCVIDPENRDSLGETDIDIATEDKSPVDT
Method in brief: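 Live HEK293 cells with a modified cyclic nucleotide-gated (CNG) channel report intracellular cAMP via membrane-potential dye fluorescence (ex 535/em 590 nm). Endogenous PDE-IV was targeted. Compounds were tested at up to 22.9 uM final; RO 20-1724 100 uM served as control.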

[8] = molecular target: Guanine nucleotide-binding protein G(i) subunit alpha-1 (Homo sapiens) (UniProt P63096); test: qHTS Assay for Inhibitors of RGS12 GoLoco Motif Activity (Green Fluorophore) (AID 879);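 further: 0% = labeled peptide with Gαi1 and full inhibition = labeled peptide alone without protein; negative values mean loss of peptide binding seen as reduced polarization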
Sequence of Guanine nucleotide-binding protein G(i) subunit alpha-1 (Homo sapiens) (P63096 whole entry, looked up): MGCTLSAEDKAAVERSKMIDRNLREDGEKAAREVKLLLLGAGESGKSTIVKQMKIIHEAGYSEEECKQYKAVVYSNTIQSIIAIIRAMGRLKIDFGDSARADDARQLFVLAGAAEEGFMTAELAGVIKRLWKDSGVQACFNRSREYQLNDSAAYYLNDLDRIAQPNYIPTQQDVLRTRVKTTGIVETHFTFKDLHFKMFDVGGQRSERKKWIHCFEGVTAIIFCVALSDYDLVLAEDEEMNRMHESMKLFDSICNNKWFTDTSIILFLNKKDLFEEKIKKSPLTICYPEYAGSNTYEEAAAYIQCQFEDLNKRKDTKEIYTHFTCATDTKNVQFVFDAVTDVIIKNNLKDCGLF
Method in brief: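 A drop in FITC polarization marked displacement of the FITC-tagged RGS12 GoLoco peptide (10 nM) from Gαi1 (50 nM). Compounds were incubated 10 min at room temperature in Tris pH 7.5 buffer containing 150 mM NaCl, 0.1 mM GDP and 0.05% NP40; unlabeled peptide titration served as control.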

[9] = qHTS Assay for Identification of Small Molecule Antagonists for NFkB Signaling Pathway (AID 895; active means well fitted inhibition curve with a large enough effect in the signal ratio, with a control signal flat, not every such curve was filed as active; the % refers to the signal ratio; further: on the % scale 0 is the no-effect control and ±100 the full control effect)
Method in brief: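 ME-180 NFkB-bla cells (beta-lactamase under NFkB response element), plated overnight, treated with compound then 10 pM TNF alpha (about EC50) for 5 hrs at 37 C. LiveBLAzer FRET read at 460/530 nm emission, 405 nm excitation.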

[10] = qHTS Assay for Identification of Small Molecule Agonists for Thrombopoietin (TPO) Signaling Pathway (AID 917); further: on the % scale 0 is the no-effect control and ±100 the full control effect
Method in brief: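 Ba/F3 (mouse) + hTPO receptor + GpIIb-promoter luciferase; IL-3 withdrawn overnight; compound + 26 pM TPO (EC50), 24 hrs, 37 C, 5% CO2; Steadylite luminescence, 10 min RT.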

[11] = molecular target: Muscarinic acetylcholine receptor M1 (Rattus norvegicus) (UniProt P08482); test: qHTS Assay for Antagonists of Acetylcholine Muscarinic M1 Receptor: Kinetic Measurement of Intracellular Calcium Response (AID 943); further: nearly all actives have a fitted effect of over 75% in size; further: potency means the concentration at half of the fitted maximal effect;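 on activity change, negative = inhibition: Fluo-4 calcium signal as peak divided by basal fluorescence over 4 min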
Sequence of Muscarinic acetylcholine receptor M1 (Rattus norvegicus) (P08482 whole entry, looked up): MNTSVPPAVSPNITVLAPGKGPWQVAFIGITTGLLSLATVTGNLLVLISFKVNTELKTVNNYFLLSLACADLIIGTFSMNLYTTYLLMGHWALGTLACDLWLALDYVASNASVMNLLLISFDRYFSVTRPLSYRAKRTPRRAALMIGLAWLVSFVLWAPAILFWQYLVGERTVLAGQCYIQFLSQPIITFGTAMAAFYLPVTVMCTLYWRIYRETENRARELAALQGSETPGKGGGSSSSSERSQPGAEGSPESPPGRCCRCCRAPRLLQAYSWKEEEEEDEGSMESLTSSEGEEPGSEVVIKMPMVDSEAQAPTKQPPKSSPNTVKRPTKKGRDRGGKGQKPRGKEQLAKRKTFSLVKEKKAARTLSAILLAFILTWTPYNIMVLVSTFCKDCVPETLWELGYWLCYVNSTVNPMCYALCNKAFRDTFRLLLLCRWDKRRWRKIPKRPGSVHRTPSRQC
Method in brief: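 Antagonism is measured as inhibition of the carbachol-evoked calcium rise in CHO cells transfected with rat M1. Cells are dye-loaded, exposed to compound for 10 min, then stimulated with 100 nM carbachol (EC80).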

[12] = molecular target: Muscarinic acetylcholine receptor M1 (Rattus norvegicus) (UniProt P08482); test: qHTS Assay for Antagonists of Acetylcholine Muscarinic M1 Receptor: Measurement of IP-One Response (AID 944); further: nearly all actives have a fitted effect of over 75% in size
Method in brief: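 Antagonist mode with rat M1 receptor transfected into CHO cells. Compound is added first for 10 min, carbachol at its EC80 follows for 30 min, and lysis reagents then allow TR-FRET detection of accumulated IP1.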

[13] = molecular target: Pyruvate kinase (Leishmania mexicana) (UniProt Q27686); test: qHTS Validation Assay for Inhibitors of Leishmania Mexicana Pyruvate Kinase (AID 945);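 further: 0% = DMSO only neutral control wells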
Sequence of Pyruvate kinase (Leishmania mexicana) (Q27686 2-499 E452W): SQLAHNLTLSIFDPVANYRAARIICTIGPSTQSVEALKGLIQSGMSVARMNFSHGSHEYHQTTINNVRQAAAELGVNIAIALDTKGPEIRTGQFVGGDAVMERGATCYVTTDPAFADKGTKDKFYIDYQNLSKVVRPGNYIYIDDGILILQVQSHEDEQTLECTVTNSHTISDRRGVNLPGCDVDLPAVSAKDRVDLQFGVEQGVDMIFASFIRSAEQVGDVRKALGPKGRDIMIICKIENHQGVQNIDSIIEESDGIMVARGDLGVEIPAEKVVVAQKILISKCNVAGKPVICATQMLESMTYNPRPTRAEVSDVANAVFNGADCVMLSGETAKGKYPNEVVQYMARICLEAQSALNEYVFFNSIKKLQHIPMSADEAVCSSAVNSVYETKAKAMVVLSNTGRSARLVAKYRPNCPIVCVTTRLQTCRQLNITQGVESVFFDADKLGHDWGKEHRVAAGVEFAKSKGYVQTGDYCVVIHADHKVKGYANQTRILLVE
Method in brief: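 Substrate mix (0.5 mM PEP, 0.1 mM ADP, 7 mM MgCl2, 50 mM KCl, pH 7.2 imidazole) received compound by pin tool, then 0.2 nM LmPYK E451W. After 1 h at room temperature, PKLight was added and luminescence measured.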

[14] = molecular target: Pyruvate kinase PKM (Homo sapiens) (UniProt P14618); test: qHTS Assay for Activators of Human Muscle Pyruvate Kinase (AID 954; active means well fitted curve in the direction sought with a large enough effect, not every such curve was filed as active;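 further: 0% = uninhibited enzyme and -100% = no enzyme or full thiadiazolimine inhibition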)
Sequence of Pyruvate kinase PKM (Homo sapiens) (P14618 whole entry, looked up): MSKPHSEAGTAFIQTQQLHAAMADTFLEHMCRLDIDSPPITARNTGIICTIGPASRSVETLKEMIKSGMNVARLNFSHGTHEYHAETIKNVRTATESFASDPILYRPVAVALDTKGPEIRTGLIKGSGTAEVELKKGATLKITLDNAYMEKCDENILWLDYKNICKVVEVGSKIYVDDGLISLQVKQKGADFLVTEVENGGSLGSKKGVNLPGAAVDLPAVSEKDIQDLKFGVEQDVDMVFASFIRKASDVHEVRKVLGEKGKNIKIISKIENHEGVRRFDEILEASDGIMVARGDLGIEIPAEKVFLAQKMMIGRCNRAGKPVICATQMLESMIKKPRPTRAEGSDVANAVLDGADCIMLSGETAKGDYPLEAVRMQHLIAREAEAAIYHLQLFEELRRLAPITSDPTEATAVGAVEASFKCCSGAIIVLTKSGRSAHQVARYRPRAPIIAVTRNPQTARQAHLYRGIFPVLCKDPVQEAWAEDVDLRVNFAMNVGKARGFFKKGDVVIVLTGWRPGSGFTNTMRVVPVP
Method in brief: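 Screening used highly purified human pyruvate kinase M2 under submaximal activity, with PEP at its Km and ADP below Km. After an hour at room temperature, ATP was read by luciferase luminescence.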

[15] = molecular target: Alpha-galactosidase A (Homo sapiens) (UniProt P06280); test: Counterscreen for Glucocerebrosidase Inhibitors: qHTS Assay for Human alpha-Galactosidase at pH 4.5 (AID 992); further: 0% is about no effect
Sequence of Alpha-galactosidase A (Homo sapiens) (P06280 whole entry, looked up): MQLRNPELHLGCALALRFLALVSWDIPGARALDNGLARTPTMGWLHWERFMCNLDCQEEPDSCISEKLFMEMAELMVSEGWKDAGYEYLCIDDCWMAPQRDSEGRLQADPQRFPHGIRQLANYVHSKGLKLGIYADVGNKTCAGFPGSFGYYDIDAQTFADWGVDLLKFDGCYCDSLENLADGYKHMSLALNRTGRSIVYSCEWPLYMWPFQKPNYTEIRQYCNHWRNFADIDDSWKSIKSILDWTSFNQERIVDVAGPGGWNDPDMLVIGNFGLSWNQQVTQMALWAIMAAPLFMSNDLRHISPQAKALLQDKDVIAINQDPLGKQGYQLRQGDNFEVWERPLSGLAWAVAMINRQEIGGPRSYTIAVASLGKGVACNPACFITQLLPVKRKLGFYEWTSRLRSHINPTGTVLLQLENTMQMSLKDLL
Method in brief: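 Each compound is preincubated briefly with 2 nM enzyme before substrate addition (80 uM); plates then sit 20 min at ambient temperature, are quenched with 1M NaOH/1M glycine, and read fluorometrically.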

[16] = molecular target: alpha-glucosidase (Oryza sativa, rice) (UniProt Q653V4); test: Counterscreen for Glucocerebrosidase Inhibitors: qHTS Assay for Rice alpha-Glucosidase at pH 5.0 (AID 997);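 further: 0% = full activity with enzyme and -100% = basal without enzyme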
Method in brief: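 Endpoint fluorogenic assay at pH 5.0: compounds (0.7 nM to 77 uM) titrated against 4 nM rice enzyme and 400 uM 4-MU-alpha-glucoside for 20 min at room temperature; NaOH/glycine stop, read ex 365/em 440 nm, Hill-fitted AC50.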

[17] = molecular target: Cytochrome P450 3A4 (Homo sapiens) (UniProt P08684); test: qHTS Assay for Activators of Cytochrome P450 3A4 (AID 885); further: nearly all actives have a fitted effect of over 65% in size
Method in brief: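 Using 20nM recombinant human CYP3A4 in potassium phosphate (200mM), substrate Luciferin-PPXE at 25uM, luminescent luciferin detection followed a 60-min RT NADPH reaction; data scaled to 57 uM ketoconazole.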

[18] = molecular target: Mitogen-activated protein kinase 10 (Mus musculus) (UniProt Q61831); test: JNK3 AlphaScreen Assay (AID 530; active means well fitted curve in either direction with a large enough effect, not every such curve was filed as active)
Method in brief: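 Activity was read by AlphaScreen after JNK3-containing HepG2 lysate (cytokine pre-activated) phosphorylated biotinylated GST-cJun with 10 uM ATP at room temperature. Phospho-Ser73 cJun antibody with Protein-A acceptor beads provided detection.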

[19] = molecular target: Cytochrome P450 2C19 (Homo sapiens) (UniProt P33261); test: qHTS Assay for Inhibitors and Substrates of Cytochrome P450 2C19 (AID 899); further: on the % scale 0 is the no-effect control and ±100 the full control effect; nearly all actives have a fitted effect of over 60% in size
Sequence of Cytochrome P450 2C19 (Homo sapiens) (P33261 whole entry, looked up): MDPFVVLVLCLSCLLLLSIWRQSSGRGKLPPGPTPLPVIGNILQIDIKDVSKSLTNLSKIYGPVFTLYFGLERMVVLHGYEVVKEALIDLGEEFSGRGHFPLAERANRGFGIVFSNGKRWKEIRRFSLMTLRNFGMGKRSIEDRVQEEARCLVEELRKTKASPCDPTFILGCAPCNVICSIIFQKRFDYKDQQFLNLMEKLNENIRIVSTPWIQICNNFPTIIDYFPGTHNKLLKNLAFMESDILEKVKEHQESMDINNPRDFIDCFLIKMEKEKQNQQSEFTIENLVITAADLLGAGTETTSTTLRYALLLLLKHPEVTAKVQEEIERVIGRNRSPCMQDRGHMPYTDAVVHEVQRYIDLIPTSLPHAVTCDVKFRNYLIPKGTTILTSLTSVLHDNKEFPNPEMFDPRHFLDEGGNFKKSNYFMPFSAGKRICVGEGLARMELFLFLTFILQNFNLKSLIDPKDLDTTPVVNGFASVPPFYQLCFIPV
Method in brief: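 Signal comes from luciferase acting on luciferin released by CYP2C19-mediated hydroxylation of Luciferin-H EGE, 10uM (KM). Assay mix: 5nM enzyme, 50mM KPO4; 60 min at 37C with NADPH regeneration. Data normalized against 57uM ketoconazole.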

CC(C)(C)c1onc(OCP(=O)(O)O)c1C[C@@H](N)C(=O)O
inactive: activity change, negative = inhibition [1] -0.711% [at 38 µM] | Potency [2] | activity change, negative = inhibition [3] 8.86% [at 38 µM] | activity, negative = inhibition [4] -10.4% [at 38 µM] | Potency [5] > 46 µM | Potency [6] > 46 µM | Potency [7] | outcome [8] | Potency [9] | outcome [10] | Potency [11] | Potency [12] | outcome [13] | outcome [14] | outcome [15] | Potency [16]

Nc1nc(SCc2ccc([N+](=O)[O-])cc2)c2ncn([C@@H]3O[C@@H](CO)[C@@H](O)[C@H]3O)c2n1
inactive: activity change, negative = inhibition [1] -11.9% [at 38 µM] | Potency [2] | activity change, negative = inhibition [3] 0.367% [at 38 µM] | activity, negative = inhibition [4] -17% [at 38 µM] | Potency [5] > 46 µM | Potency [6] > 46 µM | Potency [7] | outcome [8] | Potency [17] | Potency [9] | outcome [10] | outcome [13] | outcome [14] | outcome [15] | Potency [16]
active: Potency [11] 25.1 µM

Nc1ncnc2c1nc(Br)n2[C@@H]1O[C@H]2COP(=O)(O)O[C@@H]2[C@H]1O
inactive: activity change, negative = inhibition [1] -7.65% [at 38 µM] | Potency [2] | activity change, negative = inhibition [3] 6.13% [at 38 µM] | activity, negative = inhibition [4] 4.8% [at 38 µM] | Potency [18] | Potency [7] | outcome [8] | Potency [9] | outcome [10] | Potency [11] | Potency [12] | outcome [13] | outcome [14] | outcome [15] | Potency [16]
active: Potency [5] 2.43 µM

Cc1ccc(S(=O)(=O)N[C@H](CN)C(=O)O)cc1
inactive: activity change, negative = inhibition [1] 10.5% | activity change, negative = inhibition [2] -18.5% [at 2.29 µM] | activity change, negative = inhibition [3] 3.21% | activity, negative = inhibition [4] 8.31% | Potency [5] > 46 µM | Potency [6] > 9.22 µM | Potency [7] | Potency [19]
